Screening results from PubChem BioAssay.
Most compounds without a hit are left out; they make up all but 3% or so of the library.
IP6K1 inh: IP6K1 kinase inhibition; activity change, % (series mostly up to about 58 µM); IP6K1 kinase, ADP-Glo luminescence, 2 h; active compounds read low; AID 1645851; hit rate 0.81% among 140,000; Q92551; in the data active = activity change below about -25%; also: % is scaled to controls: 0 for no effect and ±100 for the full control effect
Target sequence (Q92551 whole entry, looked up): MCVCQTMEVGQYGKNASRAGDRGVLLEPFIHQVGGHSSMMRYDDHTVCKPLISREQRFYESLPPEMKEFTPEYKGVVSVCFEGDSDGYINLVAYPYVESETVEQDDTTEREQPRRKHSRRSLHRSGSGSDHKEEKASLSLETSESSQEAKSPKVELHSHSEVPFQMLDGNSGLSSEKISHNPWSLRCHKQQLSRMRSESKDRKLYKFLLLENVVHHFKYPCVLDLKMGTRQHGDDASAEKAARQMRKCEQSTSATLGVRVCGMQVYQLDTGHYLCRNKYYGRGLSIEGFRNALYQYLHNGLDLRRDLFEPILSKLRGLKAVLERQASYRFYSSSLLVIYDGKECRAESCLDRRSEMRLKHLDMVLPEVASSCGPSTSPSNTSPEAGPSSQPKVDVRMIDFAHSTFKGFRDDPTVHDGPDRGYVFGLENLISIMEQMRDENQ
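ADP-Glo luminescence measures ADP made by human IP6K1 during a 2 h RT reaction with ATP/IP6 (mix at 1.3 mM/130 uM); top library doses 57.5 and 19.1 uM final.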
KDM5B inhibitor: blocks human KDM5B histone demethylase activity | Q9UGL1 | KDM5B demethylase, FDH-coupled NADH fluorescence (FDH is formaldehyde dehydrogenase) | Potency, µM (highest dose often 57.7 µM), hits mostly inhibitors | hit rate 2.6% among 220,000; also: potency is read from the fitted curve at half-maximal effect; 0% is about no effect; nearly all actives have a fitted effect of over 70% in size
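Inhibition is measured as reduced NADH fluorescence generation from FDH coupling to formaldehyde release. Truncated KDM5BΔAP at 200 nM final acts on H3K4me3 peptide (12.5 µM in substrate mix) in pH 7.5 HEPES buffer with Tween-20, 30 min, room temperature.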
SNCA viab count: counter-screen for SNCA expression inhibitors: cell viability; hit rate 0.12% among 150,000; Potency, µM (titrated, usually from 57.1 µM), without a hit: at the highest dose activity change, negative = cytotoxicity, hits mostly cytotoxic; AID 1671193; HEK-293-SNCA-luc viability, GF-AFC fluorescence, 24 h;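 also: potency is read from the fitted curve at half-maximal effect; 0% = DMSO-treated cells and -100% = medium-only wells without cells; nearly all actives have a fitted effect of over 30% in size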
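Cytotoxicity counterscreen: after 24 h compound treatment of genome-edited SNCA-luciferase HEK-293 cells, live-cell protease substrate GF-AFC read by fluorescence after 30 min; activity scaled between DMSO (0%) and medium-only (-100%), curves Hill-fitted.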
SNCA expr inh: reduces expression of the alpha-synuclein gene | HEK-293 SNCA-luciferase knock-in, luminescence, 24 h | Potency, µM (top dose mostly 57.2 µM), for inactives: at the top dose activity change, negative = inhibition, actives largely listed as inhibitors | hit rate 0.17% among 140,000 | AID 1671194;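 also: potency is read from the fitted curve at half-maximal effect; plate controls were DMSO cells for no effect and cell-free wells for full effect; nearly all actives have a fitted effect of over 45% in size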
Numbers without * were called inactive; [ ] = dose if it differs, or a comment. Unless noted, calls follow the shape of the dose curve; as a rule, active = well fitted curve in the direction sought with a large enough effect; inconclusive = small, poorly fitted or top-dose-only effect, or another doubt; inactive = no such curve, though single readings can be large; an effect the other way counts as inactive or inconclusive.

Results for O=C(c1ccc2cc[nH]c2c1)N1CCC(N2C(=O)C3(CCCCC3)C2c2ccncc2)CC1 (stereo not given) ?
IP6K1 inh: -2.8; KDM5B inhibitor: inconclusive; SNCA viab count: 8.7%[12.5 µM]; SNCA expr inh: 22.8%

What do the screens show for `CC(=O)N1CCN(C(=O)CCC2CCN(c3cc(NC4CC4)ncn3)CC2)CC1`?
IP6K1 inh: 17.3; KDM5B inhibitor: inactive; SNCA viab count: -3.9%; SNCA expr inh: -27.0%

Results for CSCC(=O)N[C@H]1CCN2C(=O)c3cc(-c4ccc(Cl)cc4)ccc3NC(=O)[C@H]12 ?
IP6K1 inh: 5.5; KDM5B inhibitor: 28.2µM*; SNCA viab count: 0.5%[87.6 µM]; SNCA expr inh: 19.7%[87.6 µM]

Results for Cc1cc(C)c(CNC(=O)c2cc(-c3cccnc3)cc3c2OCCN3C(C)C)c(=O)[nH]1 ?
IP6K1 inh: -24.5; KDM5B inhibitor: inconclusive; SNCA viab count: inconclusive; SNCA expr inh: 10.4%[87.6 µM]

What do the screens show for `COc1ccc(Cl)cc1NC(=O)Cn1c(N2CCCCC2)nc(C)c(C)c1=O`?
IP6K1 inh: 13.5; KDM5B inhibitor: 20µM*; SNCA viab count: 9.4%; SNCA expr inh: -0.7%

What do the screens show for `COc1ccc2c(c1)C(COCc1ccccc1)CC(C)(C)CO2` (stereo not given)?
IP6K1 inh: 0.1

What do the screens show for `Cn1ncc2c(C(=O)NC3CCC3)cc(-c3ccc(F)cc3)nc21`?
IP6K1 inh: -2.9

Results for COc1cccc(-c2ccc(C(=O)N3CCC(C(=O)NCc4cccc(Cl)c4)CC3)cc2)c1 ?
IP6K1 inh: -11.7; SNCA viab count: 7.8%[12.5 µM]; SNCA expr inh: 28.4%

What do the screens show for `COC[C@@H]1CN(C(=O)c2occc2C)C[C@H]1c1ccccn1`?
IP6K1 inh: 17.6; KDM5B inhibitor: inactive; SNCA viab count: -10.8%; SNCA expr inh: -14.5%

How did O=C(C1CC(=O)N(C2CCCC2)C1)N1CCN(c2ccc(Cl)cn2)CC1 (stereo not given) do in these assays?
IP6K1 inh: 2.7; KDM5B inhibitor: 31.6µM*; SNCA viab count: -9.1%; SNCA expr inh: -1.0%

Results for O=C(NCc1ccnc2[nH]ccc12)c1cccc(Br)c1 ?
IP6K1 inh: -9.7; KDM5B inhibitor: 31.6µM*; SNCA viab count: 3.0%[87.6 µM]; SNCA expr inh: 22.7%[87.6 µM]

What do the screens show for `CC(C)=CCC1(CO)CCCN(Cc2cc(=O)n3cc(C)sc3n2)C1` (stereo not given)?
IP6K1 inh: -6.5; KDM5B inhibitor: 28.2µM*; SNCA viab count: -6.5%; SNCA expr inh: -2.7%

Results for CCC(C(=O)NCc1nnc2ccc(-c3ccccc3)nn12)c1ccccc1 (stereo not given) ?
IP6K1 inh: 39.5; KDM5B inhibitor: 22.4µM*; SNCA viab count: 3.1%; SNCA expr inh: -15.1%

How did O=C(NCc1cccc(Cl)c1)C1CCN(c2ccnc3ccnn23)CC1 do in these assays?
IP6K1 inh: 6.6; SNCA viab count: 2.1%; SNCA expr inh: -29.7%

How did CCCc1noc(-c2nc(-c3ccc4c(c3)OCO4)no2)n1 do in these assays?
IP6K1 inh: 1.8; KDM5B inhibitor: 25.1µM*; SNCA viab count: 22.2%; SNCA expr inh: 98.3%

Results for NC(=O)C1CCN(c2cc(-c3noc([C@@H]4CCCN4Cc4ccncc4)n3)ccn2)CC1 ?
IP6K1 inh: 7.3; KDM5B inhibitor: 31.6µM*; SNCA viab count: -3.0%[87.6 µM]; SNCA expr inh: 6.3%[87.6 µM]

What do the screens show for `O=C(NC1CC1)c1cccn2cncc12`?
IP6K1 inh: 1.3; KDM5B inhibitor: inconclusive; SNCA viab count: -0.6%[87.6 µM]; SNCA expr inh: 20.8%[87.6 µM]

How did COc1ccc(Cc2nc3nccc(-c4ccncc4)n3n2)cc1 do in these assays?
IP6K1 inh: 4.5; KDM5B inhibitor: inactive; SNCA viab count: 11.8%; SNCA expr inh: 31.7%

Results for CC1CCCN1C(=O)c1cc(-c2cnn(C(C)C)c2)nc2cc(F)ccc12 (stereo not given) ?
IP6K1 inh: -2.9; KDM5B inhibitor: 28.2µM*; SNCA viab count: -7.6%; SNCA expr inh: 22.6%

Results for COC(=O)[C@@H]1Cc2ncn(Cc3ccc(OC)cc3)c2CN1S(=O)(=O)c1ccc(F)cc1 ?
IP6K1 inh: 1.0; KDM5B inhibitor: inconclusive; SNCA viab count: -16.4%; SNCA expr inh: -8.5%

How did CNC(=O)c1cc(-c2ccc([S+](C)(=O)[O-])cc2)cc2c1OCCN2Cc1cccnc1 do in these assays?
IP6K1 inh: -7.4; KDM5B inhibitor: 35.5µM*; SNCA viab count: -0.3%[87.6 µM]; SNCA expr inh: -3.4%[87.6 µM]

How did Cc1nc(CC(=O)N2CC[C@@H](NC(=O)c3cnccn3)[C@H](O)C2)cs1 do in these assays?
IP6K1 inh: -3.6; KDM5B inhibitor: inactive; SNCA viab count: 1.6%; SNCA expr inh: 2.4%

How did C[S+](=O)([O-])N1CCC(Cn2ccc3c(N4CCOCC4)nc(-c4cccnc4)cc32)CC1 do in these assays?
IP6K1 inh: 16.6; KDM5B inhibitor: inconclusive; SNCA viab count: 0.8%; SNCA expr inh: -7.2%

What do the screens show for `COc1cccc(C(NC(=O)c2cc(C(C)=O)c[nH]2)c2nccn2C)c1` (stereo not given)?
KDM5B inhibitor: inactive

Results for O=C(c1ccc(N2CC[C@H](O)C2)nc1)N1CCC(N2CCOCC2)CC1 ?
IP6K1 inh: 35.9; KDM5B inhibitor: 25.1µM*; SNCA viab count: -8.6%; SNCA expr inh: 14.1%

What do the screens show for `CCN(CC)c1cc(CCC(=O)NCc2ccc(Cl)cc2)ccn1`?
IP6K1 inh: 18.8; KDM5B inhibitor: 22.4µM*; SNCA viab count: -13.7%; SNCA expr inh: -14.8%

Results for O=C(c1ccc(C(F)(F)F)cc1)N1CCC2(CC1)CCN(Cc1cccs1)c1ccccc1O2 ?
IP6K1 inh: 13.5; KDM5B inhibitor: inconclusive; SNCA viab count: -10.0%; SNCA expr inh: 19.1%

Results for COc1ccc(Cn2c(=O)c(C(=O)N3CCN(C(=O)Nc4ccc(Cl)cc4)CC3)nc3cccnc32)cc1 ?
IP6K1 inh: 0.4; SNCA viab count: -10.1%[12.5 µM]; SNCA expr inh: 0.7%

Results for COCC1CN(Cc2ccccc2)C(=O)c2ccc(C)nc2O1 (stereo not given) ?
IP6K1 inh: -7.5

Results for CCN(CC)CCNc1nc2c(c(=O)n(C)c(=O)n2C)n1CC(O)COc1ccccc1C (stereo not given) ?
KDM5B inhibitor: inactive

Results for Cc1ccccc1CC(=O)N1CCC[C@H]1c1nc(-c2ccccc2)no1 ?
IP6K1 inh: 0.0; KDM5B inhibitor: inactive; SNCA viab count: 0.5%; SNCA expr inh: 13.3%

What do the screens show for `C=CCNC(=O)N[C@H]1C[C@H]2C(=O)Nc3ccc(-c4cccs4)cc3C(=O)N2C1`?
IP6K1 inh: 8.4; KDM5B inhibitor: inconclusive; SNCA viab count: -17.6%[87.6 µM]; SNCA expr inh: -8.9%[87.6 µM]

How did O=C(NCCc1ccc(Cl)cc1)c1nc(-c2cccnc2)c2cnccn12 do in these assays?
IP6K1 inh: 8.5; KDM5B inhibitor: 25.1µM*; SNCA viab count: 4.6%; SNCA expr inh: inconclusive

How did Cn1ccc2c(C(=O)N[C@H](c3cccs3)C3CC(O)C3)cccc21 (stereo not given in full) do in these assays?
IP6K1 inh: 0.0; KDM5B inhibitor: inactive; SNCA viab count: 5.9%; SNCA expr inh: -3.2%

How did O=C(NC1CC1)c1ccc2nnc(-c3ccc(Cl)cc3)n2c1 do in these assays?
IP6K1 inh: -2.7; KDM5B inhibitor: 50.1µM*; SNCA viab count: -0.5%; SNCA expr inh: 0.8%

What do the screens show for `COc1ccccc1CC(=O)NCC(=O)N1CCN(c2ccccn2)CC1`?
IP6K1 inh: 6.5; KDM5B inhibitor: 25.1µM*; SNCA viab count: 2.0%; SNCA expr inh: 4.6%
